Bioassay records from PubChem.
PLK1 PBD block = qHTS for Inhibitors of PLK1-PDB (polo-like kinase 1 - polo-box domain): Primary Screen; Serine/threonine-protein kinase PLK1 (Homo sapiens), P53350; Plk1 PBD binding of FITC phosphopeptide, fluorescence polarization; Potency, µM, without a hit: max response, negative = inhibition, actives largely listed as inhibitors; 2.8% of 360,000 active; AID 720504, 2013; also: potency is read from the fitted curve at half-maximal effect; series mostly up to about 57 µM; % is scaled to controls: 0 for no effect and ±100 for the full control effect; nearly all actives have a fitted effect of over 65% in size
KAT2A inh = qHTS Assay for Inhibitors of GCN5L2 | Histone acetyltransferase KAT2A (Homo sapiens), Q92830 | GCN5L2 HAT assay, ThioGlo1 CoA-SH fluorescence | Potency, µM (highest dose often 58.9 µM), inactives show at the top dose activity change, negative = inhibition, most hits filed as inhibitors | 0.21% of 390,000 active; also: potency is read from the fitted curve at half-maximal effect; % is scaled to controls: 0 for no effect and ±100 for the full control effect
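ThioGlo1-coupled HAT assay: 20nM GCN5L2, 70uM acetyl-CoA, 75uM H3(1-25) peptide, pH 7.5. Fluorescence read at 340/540nm at start and after 20 min at room temperature.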
PI5P4Ka inh = qHTS for Inhibitors of phosphatidylinositol 5-phosphate 4-kinase (PI5P4K). Phosphatidylinositol 5-phosphate 4-kinase type-2 alpha (Homo sapiens), P48426. PI5P4Kalpha enzyme, ADP-Glo luminescence, 60 min; active compounds read low. max response, %. 1.2% of 330,000 active; active = max response of -50% or lower; inconclusive = between -30% and -50%; inactive = -30% or higher; also: value at the top dose of about 77 µM; % is scaled to controls: 0 for no effect and ±100 for the full control effect
Target sequence (P48426 whole entry, looked up): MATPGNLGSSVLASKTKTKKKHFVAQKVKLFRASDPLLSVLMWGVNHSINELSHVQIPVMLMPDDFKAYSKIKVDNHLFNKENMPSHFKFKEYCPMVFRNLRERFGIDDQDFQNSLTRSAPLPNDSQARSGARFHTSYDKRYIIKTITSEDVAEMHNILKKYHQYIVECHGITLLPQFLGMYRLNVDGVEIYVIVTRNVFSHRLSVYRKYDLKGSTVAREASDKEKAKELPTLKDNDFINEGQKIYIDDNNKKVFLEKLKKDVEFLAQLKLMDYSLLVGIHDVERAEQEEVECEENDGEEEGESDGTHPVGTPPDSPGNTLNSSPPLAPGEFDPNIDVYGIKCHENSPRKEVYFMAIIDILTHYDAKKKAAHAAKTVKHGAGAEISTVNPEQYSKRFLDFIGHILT
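Luminescence from ADP-Glo served as readout of PI5P4Kalpha activity in a qHTS format. Reaction: enzyme, substrate, compound, ATP at 5 microM final, 60 min at RT.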
VDR inhibitor = Inhibitors of the vitamin D receptor (VDR): qHTS | Vitamin D3 receptor (Homo sapiens), P11473 | VDR-SRC2-3 peptide fluorescence polarization, 2 h | Potency, µM, for the others: max response, negative = inhibition, actives largely listed as inhibitors | 0.93% of 400,000 active; also: potency is read from the fitted curve at half-maximal effect; % is scaled to controls: 0 for no effect and ±100 for the full control effect
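Fluorescence polarization assay of small-molecule disruption of VDR binding to coregulator peptide SRC2-3. Compounds and controls pin-transferred, then read after 2 h incubation at ambient room temperature.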
Rango-impB inh = qHTS Assay for Inhibitors of Rango (Ran-regulated importin-beta cargo) - Importin beta complex formation | Rango CFP/YFP FRET sensor + importin beta, 45 min | 0.031% of 340,000 active | Importin subunit beta-1 (Homo sapiens), Q14974 | AID 540263, 2011 | Potency, µM (top dose mostly 92.2 µM), without a hit: at the highest dose inhibition of complex formation; calls by dose curve;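 also: potency is read from the fitted curve at half-maximal effect; 0% = DMSO wells and 100% = buffer wells lacking importin beta; nearly all actives have a fitted effect of over 15% in size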
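Inhibition scored from the CFP 486 nm/YFP 530 nm FRET ratio 45 min after adding 0.125 microM importin beta to 50 nM Rango biosensor preincubated 5 min with compound (room temperature, PBS with DTT, Tween-20, BSA). No-importin wells as positive control.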
Rango dissoc inh = qHTS Assay for Inhibitors of RanGTP induced Rango (Ran-regulated importin-beta cargo) - Importin beta complex dissociation; 0.071% of 340,000 active; Biochemical FRET Rango-importin beta, RanGTP-induced dissociation; Potency, µM (doses to about 46.1 µM), for inactives: at the top dose activity change, negative = inhibition; Snurportin-1 (Homo sapiens) + GTP-binding nuclear protein Ran (Homo sapiens) + Importin …; calls by dose curve; also: potency is read from the fitted curve at half-maximal effect; % of control where 0% means no effect; nearly all actives have a fitted effect of over 45% in size
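Compounds preincubate 5 min with complex of recombinant Rango and importin beta in PBS with 1 mM DTT. Ran (0.6 uM) loaded with 2 mM GTP plus 0.2 uM RCC1 starts dissociation; FRET is recorded 45 min later.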
TbPYK inh = qHTS of Trypanosoma Brucei Inhibitors: Confirmatory Assay for Cherry-picked Compounds | shares compounds with PLK1 PBD block | AID 720569, 2013 | 67% of 890 active | recombinant TbPYK, Kinase-Glo ATP luminescence | Potency, µM (top dose mostly 76.9 µM), inactives show at the highest dose activity change, negative = inhibition, hits mostly inhibitors; also: potency is read from the fitted curve at half-maximal effect; % is scaled to controls: 0 for no effect and ±100 for the full control effect; nearly all actives have a fitted effect of over 70% in size
TbPYK ADP-Glo = qHTS of Trypanosoma Brucei Inhibitors: Orthogonal Assay for Cherry-picked Compounds; AID 720584, 2013; shares compounds with PLK1 PBD block; 62% of 890 active; recombinant TbPYK, ADP-Glo luminescence, 60 min; Potency, µM (top dose mostly 76.9 µM), inactives show at the highest dose activity change, negative = inhibition, most hits filed as inhibitors; also: potency is read from the fitted curve at half-maximal effect; % is scaled to controls: 0 for no effect and ±100 for the full control effect; nearly all actives have a fitted effect of over 75% in size
* hit, by the source's call; ? = inconclusive; / = no result shown. Only some compounds are listed: those with a hit (about 3.6% of all), similar ones and a draw of the others. Unless noted, calls follow the shape of the dose curve; as a rule, active = well fitted curve in the direction sought with a large enough effect; inconclusive = small, poorly fitted or top-dose-only effect, or another doubt; inactive = no such curve, though single readings can be large; an effect the other way counts as inactive or inconclusive.

SMILES | PLK1 PBD block | KAT2A inh | PI5P4Ka inh | VDR inhibitor | Rango-impB inh | Rango dissoc inh | TbPYK inh | TbPYK ADP-Glo
CCn1c(C)nc2cc(C(=O)NNC(=O)c3ccc(C)cc3)ccc21 | 2% | 5% | 0 | -7% | 5% | 18% | ? | ?
NC(=O)Cn1c(=O)n(Cc2ccco2)c(=O)c2c3c(sc21)CCCCC3 | ? | -28% | / | 89µM* | 0% | 0% | ? | ?
Cc1cc(NC(=O)CCCC(=O)NCc2ccccc2)no1 | -9% | 7% | -5 | 25% | 6% | -2% | / | /
COc1ccc(CC(=O)N[C@@H](C)C(=O)N2CCC3(CC2)NCCc2[nH]cnc23)cc1 | -9% | -7% | 0 | -8% | 7% | 7% | / | /
CCOc1ccccc1N1C(=O)CC(Sc2n[nH]c(-c3ccccc3)n2)C1=O (stereo not drawn) | 7.5µM* | -21% | -18 | -11% | -3% | -1% | 7.1µM* | 13µM*
COc1ccccc1-n1c(=S)[nH]c2c(sc(=S)n2-c2ccccc2C)c1=O | 27µM* | -14% | -23 | ? | 1% | 19% | 5µM* | 14µM*
COc1ccc(C2CC(=O)c3cc(-c4nc(-c5ccc(Cl)cc5)c(C)s4)c(=O)[nH]c3C2)cc1 (stereo not drawn) | / | 0% | / | -6% | / | / | / | /
Clc1cccc(Cc2c(-c3ccco3)nc3ccc(Cl)cn23)c1 | 12µM* | / | -65* | / | / | / | 11µM* | 13µM*
Cc1ccc(-c2nc(-c3cc4c([nH]c3=O)CC(C)(C)CC4=O)sc2C)cc1 | / | 1% | / | 4% | / | / | / | /
CC(C)Oc1ccc(CNC(=O)Cn2ncn3nc(-c4cccs4)cc3c2=O)cc1 | / | -7% | / | -1% | / | / | / | /
O=C(N/N=C/c1cccnc1)c1cccc(NC(=O)c2cccc(Br)c2)c1 | 5% | -13% | -1 | 1% | 1% | 4% | / | /
N#Cc1c2c(c(-c3ccco3)[nH]c1=O)CCCC2 | -10% | -3% | / | 7% | -5% | -13% | / | /
CCN1C(=O)/C(=C/C=C2/Sc3ccc4ccccc4c3N2CCO)SC1=S | -9% | 4% | -1 | 3% | -5% | -4% | 16µM* | ?
CC(=O)Nc1ccc(C(=O)CSc2nnc(-c3ccc(O)cc3)n2CC2CCCO2)cc1 (stereo not drawn) | -17% | -3% | / | -3% | 1% | -1% | 16µM* | ?
COC(=O)[C@H](COC(C)(C)C)NC(=O)O[C@@H]1C(=O)c2ccc(OC)cc2O[C@H]1c1cccc(C(F)(F)F)c1 | / | / | / | 9% | / | / | / | /
Clc1ccc(CSc2nccn2Cc2ccccc2)cc1 | -2% | -12% | 4 | 2% | 0% | 4% | 1.3µM* | 1.1µM*
CCOC(=O)Cn1c(=O)oc2cc(S(=O)(=O)Nc3cc(OC)cc(OC)c3)ccc21 | / | -7% | / | -1% | / | / | / | /
COC(=O)c1ccc2nc(-c3ccco3)c(Cc3ccc(C)cc3)n2c1 | -17% | / | -19 | / | / | / | 20µM* | 25µM*
CC(=O)c1c(C)oc2ccc(N(C(=O)Oc3ccccc3)S(=O)(=O)c3ccc(Cl)cc3)cc12 | / | -15% | / | -8% | / | / | / | /
COc1ccc2c(c1)c1c(c(=O)n(Cc3ccccc3)c(=O)n1Cc1ccccc1)n2C | / | -1% | / | 13% | / | / | / | /
COc1ccccc1NC(=O)CSc1nc2ncccc2[nH]1 | -6% | -1% | / | 6% | 0% | -8% | / | /
OCc1ccccc1-c1nc(NCc2ccccc2)nc2ccsc12 | ? | / | ? | / | / | / | ? | ?
CN1C(=O)c2ccccc2Sc2ccc(NC(=O)N3CCN(c4ccc(F)cc4)CC3)cc21 | / | -14% | / | 15% | / | / | / | /
O=C(CCc1ccccc1)n1nc(-c2ccccc2)nc1NCc1ccco1 | -1% | -14% | / | 1% | -3% | -22% | / | /
Cc1ccc(C(c2nnnn2CC2CCCO2)N2CCN(C)CC2)cc1 (stereo not drawn) | 3% | -3% | -1 | -5% | -2% | -8% | / | /
SMILES | PLK1 PBD block | KAT2A inh | PI5P4Ka inh | VDR inhibitor | Rango-impB inh | Rango dissoc inh | TbPYK inh | TbPYK ADP-Glo
Cc1ccnc(NC(=S)N2CCN(c3cccc(C(F)(F)F)c3)CC2)c1 | -7% | -9% | ? | -19% | ? | -22% | 2.2µM* | 2.8µM*
COc1ccc(-c2ccc(C(=S)N3CCN(C(C)=O)CC3)o2)cc1 | 24µM* | 3% | / | 79µM* | -1% | -12% | 22µM* | 32µM*
NC(=O)c1c(NC(=O)CN2CCOCC2)sc2c1CCC2 | -14% | -6% | 4 | 7% | 3% | 2% | / | /
COC(=O)c1ccc2nc(-c3ccco3)c(Cc3ccccc3C(F)(F)F)n2c1 | ? | / | -4 | / | / | / | ? | ?
Cc1cc(C)cc(N2C(=O)C=CC2=O)c1 | 3µM* | / | ? | 40µM* | 4% | 0% | 10µM* | 14µM*
COc1ccc(S(=O)(=O)NCCc2sc(-c3cccnc3)nc2C)cc1 | / | -5% | / | 11% | / | / | / | /
Cc1ccc(Cn2c(-n3nc(C)cc3C)nc3c2c(=O)[nH]c(=O)n3C)cc1 | -1% | 12% | / | 7% | -1% | -13% | / | /
COc1cc(C=C2C(=O)C=CC2=O)ccc1O | 5.3µM* | / | -104* | / | / | / | 1.1µM* | 1.1µM*
O=C(Nc1ccc(C(=O)N2CCCC2)cc1)c1ccccc1 | -6% | / | -28 | 7% | 0% | 1% | 28µM* | 8%
O=C(Cc1ccccc1)Nc1cccc(N2C(=O)C=CC2=O)c1 | 5.3µM* | ? | -52* | ? | 5% | -3% | 5.6µM* | 8.9µM*
COc1cccc(NC(=O)c2sc3nc(N4CCOCC4)c4c(c3c2N)CCCC4)c1 | ? | -12% | -23 | 12% | -2% | -26% | ? | ?
